Laboratory results from PubChem BioAssay (NCI).
About 79,000 compounds went through this panel and 15% of them were active in at least one assay; those are over-represented in the sample as a whole. Cut-off read from the data, not from the text of the source: active = growth inhibition above about 70%; inactive = the rest.

Tests used:
[1] = NCI Yeast Anticancer Drug Screen. Data for the rad50 strain (AID 155);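 note: 0% = growth of vehicle-only cultures of the same strain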; settings: S. cerevisiae rad50 strain growth inhibition; at 50.0 µM; stronger effect = higher value
Procedure, shortened: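 Genetically altered yeast (DNA repair pathway); compound treatment; growth inhibition vs vehicle ctrl.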

[2] = NCI Yeast Anticancer Drug Screen. Data for the mec2-1 strain (AID 157); settings: S. cerevisiae mec2-1 strain, at 50.0 µM, stronger effect = higher value
Procedure, shortened: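 Growth inhibition is read against vehicle-treated controls after compound exposure of the mec2-1 yeast strain, which is defective in DNA damage repair or cell cycle control.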

[3] = NCI Yeast Anticancer Drug Screen. Data for the sgs1 mgt1 strain (AID 161);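 note: 0% = growth of cultures given vehicle only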; settings: S. cerevisiae sgs1 mgt1 strain, at 50.0 µM, stronger effect = higher value
Procedure, shortened: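 Percent growth inhibition was derived by comparing compound-exposed mutant yeast with vehicle-exposed cultures. The strain carries alterations in DNA damage repair.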

[4] = NCI Yeast Anticancer Drug Screen. Data for the cln2 rad14 strain (AID 165);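 note: 0% = growth equal to vehicle treated cultures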; settings: S. cerevisiae cln2 rad14 strain, at 50.0 µM, stronger effect = higher value
Procedure, shortened: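 Growth inhibition, relative to vehicle-treated controls, is the read-out. The test organism is a yeast strain with defined genetic alterations, cln2 rad14.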

[5] = NCI Yeast Anticancer Drug Screen. Data for the bub3 strain (AID 167); settings: S. cerevisiae bub3 mutant strain, at 50.0 µM, stronger effect = higher value
Procedure, shortened: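 Yeast carrying a defined mutation is treated with each compound, and growth is compared with that of vehicle-exposed cells to give inhibition.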

[6] = NCI Yeast Anticancer Drug Screen. Data for the mlh1 rad18 strain (AID 175); settings: S. cerevisiae mlh1 rad18 strain growth inhibition; at 50.0 µM; stronger effect = higher value
Procedure, shortened: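 Cells of a genetically altered yeast strain, deficient in DNA damage repair, were treated with compound. Their growth was then compared with that of vehicle-treated cultures to give inhibition.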

Measured: growth inhibition

CC(C)CC1OCC(C)(C)CO1
inactive: [1] -0.6% | [2] -12.4% | [3] -11.3% | [4] -7.05% | [5] -7.9% | [6] -9.8%

OC1OCc2cc3ccccc3cc21 (stereo not given)
inactive: [1] 21.4% | [2] -0.95% | [3] -8.35% | [4] 3.6% | [5] -7.8% | [6] 3.65%

CCN(CC)/C(C=[N+]=[N-])=N\C(N)=N\S(=O)(=O)c1ccc(OC)cc1
inactive: [1] -37.2% | [2] -13.9% | [3] -13.8% | [4] -28% | [5] 4.05% | [6] 13.4%

CN(C)CCN=C1Nc2ccccc2C(=O)N2CSCC12 (stereo not given)
inactive: [1] -3.25% | [2] -1.95% | [3] -8.7% | [4] -1.25% | [5] -15.3% | [6] 17.3%

COC(=O)CCNc1c(OC)ccc2ccccc12
inactive: [1] 22.1% | [2] 3.85% | [3] 11.8% | [4] 17.9% | [5] 28.4% | [6] -5%

COc1ccc(SC2=CC(=O)c3ccccc3C2=O)cc1
inactive: [1] 41% | [2] 11.2% | [3] 34.2% | [4] -16.4% | [5] -11.6% | [6] 30.6%

C=C(C)C#CC1(O)C=C(OC)C(OC)=CC1=O (stereo not given)
inactive: [1] -36.4% | [2] -12.7% | [3] -10.1% | [4] -61.9% | [5] -13.1% | [6] 7.35%

CCOC(=O)Nc1ccccc1F
inactive: [1] 4.4% | [2] -16.1% | [3] -3.95% | [4] -6.15% | [5] 4.75% | [6] 9%

Cc1ccc(S(=O)(=O)NC2CC3(C)CCC2C3(C)C)cc1 (stereo not given)
inactive: [1] -0.6% | [2] -20.4% | [3] -5.55% | [4] -46.1% | [5] 14.8% | [6] -4.45%

O=C(c1ccccc1)C(O)(c1ccccc1)C1CCCC/C1=N\N(c1ccccc1)c1ccccc1 (stereo not given)
inactive: [1] 37% | [2] 31.4% | [3] 29.9% | [4] 32.7% | [5] -20.4% | [6] 37.3%

O=C1C=CC2(CCC23C=CC(=O)O3)O1 (stereo not given)
inactive: [1] 13% | [2] 1.95% | [3] 11% | [4] 4.2% | [5] 12.2% | [6] 20.1%

CCN(CC)CCOC(=O)Nc1c(Cl)cccc1Cl
inactive: [1] -3.75% | [2] -16.7% | [3] 8.6% | [4] 9.4% | [5] 9.25% | [6] 6.05%

CN1CCC2(CC1)C(=O)N(Cc1ccccc1)C(=O)C2c1ccccc1 (stereo not given)
inactive: [1] -9.95% | [2] -6.95% | [3] -6% | [4] 6.05% | [5] 3.4% | [6] -13.4%

O=C(Cn1cc[n+](CC(=O)c2ccccc2)c1)c1ccccc1
inactive: [1] -5.45% | [2] 4.7% | [3] -4% | [4] -36.6% | [5] 6.05% | [6] 63.4%

Cn1c2ccccc2c2ccc3c(c21)C(=O)C(c1ccccc1)=CC3=O
inactive: [1] 19.7% | [2] -21.2% | [3] -10.3% | [4] 17.6% | [5] -28.3% | [6] -5.85%

CCOC(=O)C1CC(CCl)OC1=O (stereo not given)
inactive: [1] -3.65% | [2] 7.1% | [3] 2.1% | [4] -22.9% | [5] 0.6% | [6] 3.95%

Cc1cc(Cl)cc(CN(C)Cc2c(C)[nH]c(=O)[nH]c2=O)c1O
inactive: [1] -31.4% | [2] -17.1% | [3] -17.2% | [4] 2.65% | [5] -0.5% | [6] -8.9%

N#CC1(CCCI)CCCC1
inactive: [1] 9.3% | [2] 7.05% | [3] 7.95% | [4] -7.45% | [5] -2.3% | [6] 6.1%

O=C1c2ccccc2C(=O)N1n1c(Cc2ccccc2)n[nH]c1=O
inactive: [1] -16.1% | [2] -28.2% | [3] -41.5% | [4] -10.8% | [5] -16.5% | [6] -16.2%

O=C1/C(=C/c2ccc(O)c(O)c2)CC/C1=C\c1ccc(O)c(O)c1
inactive: [1] -18.9% | [2] -23.9% | [3] -21% | [4] 10.9% | [5] -16.1% | [6] -22.6%
